High-throughput results (PubChem BioAssay)
G9a block: G9a (human) methyltransferase inhibition. Potency, µM (titrated, usually from 102 µM), without a hit: at the top dose activity, negative = inhibition, most hits filed as inhibitors. 350,000 tested, 8.8% active. Q96KQ7. G9a H3K9 monomethylation, AlphaScreen, 2 h. AID 504332; note: % is set by controls: 0 for no effect and ±100 for the full control effect; nearly all actives have a fitted effect of over 75% in size
Target sequence (Q96KQ7 913-1193 limits assumed): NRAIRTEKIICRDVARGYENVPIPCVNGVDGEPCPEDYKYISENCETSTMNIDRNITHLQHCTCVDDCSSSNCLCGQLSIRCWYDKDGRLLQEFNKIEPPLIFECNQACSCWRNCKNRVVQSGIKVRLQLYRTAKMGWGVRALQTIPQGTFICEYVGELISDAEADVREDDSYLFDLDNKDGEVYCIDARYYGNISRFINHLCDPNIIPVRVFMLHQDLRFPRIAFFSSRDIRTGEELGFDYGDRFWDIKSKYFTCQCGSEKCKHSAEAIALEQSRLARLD
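Chemiluminescent proximity detection of H3K9 monomethylation, read after 10 min bead incubation in the dark. Reaction: 20 nM G9a, 500 nM biotin-H3K9 peptide, 20 uM SAM cofactor, 2 h, room temperature, following 15 min enzyme-compound preincubation.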
HP1b binding inh: inhibitors of HP1-beta chromodomain binding to methylated histone tails; P83916; AlphaScreen HP1-beta / biotin-H3K9me3 peptide binding; 390,000 tested, 0.56% active; Potency, µM (series often up to 114 µM), for the others: top-dose activity change, negative = inhibition, most hits filed as inhibitors; note: nearly all actives have a fitted effect of over 70% in size
Target sequence (P83916 whole entry, looked up): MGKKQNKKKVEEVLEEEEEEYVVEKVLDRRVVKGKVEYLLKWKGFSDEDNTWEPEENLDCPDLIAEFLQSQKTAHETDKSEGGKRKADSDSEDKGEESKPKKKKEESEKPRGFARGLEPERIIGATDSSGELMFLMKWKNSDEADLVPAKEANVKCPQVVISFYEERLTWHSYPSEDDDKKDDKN
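HP1-beta protein (50 nM final) preincubated 30 min at room temperature with biotinylated H3(1-18)K9me3 peptide (50 nM) in PBS pH 7.4, 0.01% Tween-20, then compound added for 30 min. AlphaScreen streptavidin donor/nickel chelate acceptor beads (10 ug/mL final), 30 min dark, luminescence read.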
JMJD2A Tudor inh: inhibitors of human JMJD2A Tudor domain. O75164. AlphaScreen JMJD2A-Tudor / H3K4me3 peptide binding. Potency, µM (titrated, usually from 114 µM), inactives show at the highest dose activity change, negative = inhibition, hits mostly inhibitors. 390,000 tested, 4.4% active; note: % is set by controls: 0 for no effect and ±100 for the full control effect; nearly all actives have a fitted effect of over 50% in size
L3MBTL1 inh: inhibitors of human L3MBTL1; AlphaScreen L3MBTL1–H3K9me1 peptide binding; Potency, µM (titrated, usually from 57.1 µM), without a hit: at the highest dose activity, negative = inhibition, most hits filed as inhibitors; 230,000 tested, 0.66% active; AID 485360; note: % is set by controls: 0 for no effect and ±100 for the full control effect; nearly all actives have a fitted effect of over 60% in size
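AlphaScreen assay: L3MBTL1 (50 nM final) was preincubated 30 min at room temperature with biotinylated H3(1-15)K9me1 peptide (75 nM final), then 30 min with library compounds; streptavidin donor and nickel chelate acceptor beads (10 ug/mL final) added, 30 min dark.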
Sfp inh: blocks B. subtilis Sfp PPTase activity. Q9F4F7. Biochemical Sfp PPTase activity, qHTS. Potency, µM, inactives show largest response in the series, negative = inhibition, actives largely listed as inhibitors. 310,000 tested, 3.5% active;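 note: the enzyme is Sfp with the accession as filed and its product quenches rhodamine fluorescence; 0% = enzyme reaction without inhibitor and -100% = no enzyme wells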
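Fluorescence-quenching assay with 15 nM Sfp, 5 uM rhodamine-CoA and 12.5 uM BHQ-2-labelled ybbR peptide in pH 7.6 Hepes/MgCl2 buffer. Enzyme was pre-incubated with compound for 15 min at room temperature. Rate was taken from the 30-min fluorescence change (525/598 nm).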
BAZ2B inh: BAZ2B (human) inhibition | Q9UIF8 | AlphaScreen BAZ2B-H3K14Ac peptide displacement | Potency, µM (highest dose often 114 µM), for the others: at the top dose activity change, negative = inhibition, actives largely listed as inhibitors | 360,000 tested, 4.4% active; note: % is set by controls: 0 for no effect and ±100 for the full control effect; nearly all actives have a fitted effect of over 60% in size
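BAZ2B (50 nM) with biotin-H3(5-23)K14Ac peptide (50 nM) in PBS pH 7.4, 0.01% Tween-20, preformed 30 min, then compound 30 min at room temperature; top concentration 110uM. AlphaScreen streptavidin donor/nickel chelate acceptor beads (10 ug/mL final), 20 min dark, signal read.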
Active calls of the source: *; ? = inconclusive; . = not tested or not shown; [ ] = dose if it differs, or a comment. This is a sample that favours compounds with a hit; in the whole collection about 12% have one here. Calls come from the whole dose curve; as a rule, active = well fitted curve in the direction sought with a large enough effect; inconclusive = small, poorly fitted or top-dose-only effect, or another doubt; inactive = no such curve, though single readings can be large; an effect the other way counts as inactive or inconclusive. Potency is the fitted concentration of half-maximal effect.

SMILES	G9a block	HP1b binding inh	JMJD2A Tudor inh	L3MBTL1 inh	Sfp inh	BAZ2B inh
Cc1ccc(Cl)cc1NC(=O)Cn1c(=O)c(CNc2ccccc2)cc2cc3c(cc21)OCCO3	7.9µM*	6%	-29%	.	.	-22%
CCN(CC(=O)Nc1ccc(NC(C)=O)cc1)C(=O)c1cc(-c2ccccc2Cl)nc2ccccc12	.	12%	-17%	.	.	.
COc1ccc(Cl)cc1-c1nc(SCC(=O)N(C)C)n[nH]1	-3%	28%	-22%	.	18%	13%
COc1ccc2c(c1OC)C(=O)N1c3ccccc3N=C(c3ccc([N+](=O)[O-])cc3)CC21 (stereo not drawn)	?	-7%	?	-10%	20µM*	8%
O=C(c1cccc(Cl)c1)N1CCC(N2CCC(C(=O)N3CCOCC3)CC2)CC1	.	44%	-3%	6%	-1%	3%
O=C1Nc2cc(S(=O)(=O)N3CCCC3)ccc2N2CCCC12 (stereo not drawn)	22µM*	31%	-16%	-22%	-29%	?
COC(=O)c1ccc(CNC(=O)c2ccc(S(=O)(=O)N3CCCC(C)C3)cc2)cc1 (stereo not drawn)	7%[12.7 µM]	3%	-8%	7%	.	-22%
Cc1ccc(NC(=O)Cn2c(-c3cncs3)nc3ccccc32)cc1Br	-24%[59 µM]	61%	-27%	.	.	-16%
O=C(NNc1cc(Cl)ccc1Cl)c1cccs1	56µM*	19%	-12%	-19%	?	17%
CN(c1ccccc1)S(=O)(=O)c1ccc(NC(=O)c2ccccc2C(=O)O)cc1	.	24%	-11%	.	.	.
CC(=O)c1ccc(NS(=O)(=O)c2ccc3[nH]c4c(c3c2)CCCC4)cc1	?	-12%	?	.	.	79µM*
COc1ccccc1NC(=O)[C@@H]1CCCN1S(=O)(=O)c1ccc(Cl)cc1	.	22%	-1%	1%	.	.
CCOc1ccc2c(c1)NC(c1ccc(OCC)c(OCC)c1)=NC(c1ccc(F)cc1)=N2	11µM*	?	25µM*	.	.	?
Cn1c(=O)oc2cc(S(=O)(=O)Nc3cccc([N+](=O)[O-])c3)ccc21	2%	6%	-7%	.	10%	-18%
O=C(CC(=O)c1ccncc1)c1ccccc1	.	7%	32µM*	.	.	.
COC(=O)c1ccc(/C=N/N2CCN(Cc3ccc(Cl)cc3)CC2)cc1	-8%	36%	-10%	-4%	7%	-34%
CCCCn1c(N)c(N(CCC(C)C)C(=O)C2CC(=O)N(c3ccccc3OCC)C2)c(=O)[nH]c1=O (stereo not drawn)	22%	17%	-6%	.	15%	-14%
COc1ccccc1CNC(=O)COC(=O)c1cccc(S(=O)(=O)N2CCOCC2)c1	13µM*	13%	-3%	6%	.	-1%
COc1ccccc1OCC(=O)Nc1ccc2c(c1)OCO2	-19%	-8%	?	.	11%	50µM*
O=C(N/N=C(\Cc1ncc[nH]1)c1ccccc1)c1ccncc1	-23%	47%	40µM*	.	-12%	8.9µM*
Cc1cc2ccccn2c1C(=O)c1ccc(Cl)c([N+](=O)[O-])c1	-31%	?	?	-16%	-1%	11µM*
CCOC(=O)C1CCCN(C(=O)c2cc(-c3ccc(F)cc3)nc3ccccc23)C1 (stereo not drawn)	7%	0%	-6%	5%	4%	-12%
Cc1cc(NC(=O)CN2CCC(C)CC2)no1	3.5µM*	?	5µM*	-8%	40µM*	.
CCc1cccc(NC(=O)Cn2c(=O)n(Cc3ccccc3)c(=O)c3c(C)c(C(=O)N(C)C)sc32)c1	5%[59 µM]	4%	-23%	.	.	-16%
